PubChem BioAssay (EPA / NIEHS)
The source made the active and inactive calls. The calls were made as follows: active = hit-call score of the fitted dose curve at least 0.9, where 1 is the maximum; inactive = score below 0.9.

What was measured:
Conditions in all cases: mRNA level, 48 h; actives raise or lower the signal
[1] = read-out: solute carrier (SLC22A1), SLC22A1 (gene 6580); test: LTEA_HepaRG_SLC22A1: Life Technologies and Expression Analysis (LTEA) Assay for solute carrier (SLC22A1) using HepaRG (AID 2283524)
How it was run: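 Differentiated human HepaRG cells in serum-free induction medium, exposed 48 h in duplicate to 8-point half-log series from 100 µM top in 0.5% DMSO. SLC22A1 mRNA by TaqMan qRT-PCR normalized to ACTB, GAPDH, POLR2A; bidirectional fit versus DMSO.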

[2] = read-out: Pyruvate Dehydrogenase Kinase 4 (PDK4), PDK4 (gene 5166); test: LTEA_HepaRG_PDK4: Life Technologies and Expression Analysis (LTEA) Assay for Pyruvate Dehydrogenase Kinase 4 (PDK4) using HepaRG (AID 2283525)
How it was run: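 HepaRG cells plated 48 h, then switched to serum-free induction medium and exposed in duplicate for 48 h to 8 half-log concentrations from 100 uM in 0.5% DMSO. PDK4 mRNA measured by qRT-PCR, normalized to ACTB, GAPDH and POLR2A; bidirectional fit versus DMSO.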

[3] = read-out: NAD(P)H dehydrogenase [quinone] 1 (NQO1), NQO1 (gene 1728); test: LTEA_HepaRG_NQO1: Life Technologies and Expression Analysis (LTEA) Assay for NAD(P)H dehydrogenase [quinone] 1 (NQO1) using HepaRG (AID 2283526)
How it was run: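 Differentiated HepaRG cells, plated 48 h and then switched to serum-free induction medium, were exposed in duplicate for 48 h to 8-point half-log concentrations up to 100 uM in 0.5% DMSO. mRNA measured by qRT-PCR, normalized to ACTB, GAPDH, POLR2A; bidirectional fit versus DMSO.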

[4] = read-out: Nuclear factor erythroid 2-related factor 2 (Homo sapiens) (UniProt Q16236); test: LTEA_HepaRG_NFE2L2: Life Technologies and Expression Analysis (LTEA) Assay for Nuclear factor erythroid 2-related factor 2 (NFE2L2) Transcription Factor using HepaRG (AID 2283527);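 as to outcome: TaqMan qRT-PCR transcript level normalised to ACTB GAPDH and POLR2A housekeeping genes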
How it was run: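 Differentiated human HepaRG cells, serum-free induction medium, exposed 48 h in duplicate to eight half-log concentrations up to 100 uM in 0.5% DMSO. NFE2L2 mRNA by Fluidigm TaqMan qRT-PCR, normalised to ACTB, GAPDH, POLR2A; bidirectional change versus DMSO.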

[5] = read-out: succinate dehydrogenase complex iron sulfur subunit B (SDHB), SDHB (gene 6390); test: LTEA_HepaRG_SDHB: Life Technologies and Expression Analysis (LTEA) Assay for succinate dehydrogenase complex iron sulfur subunit B (SDHB) using HepaRG (AID 2283528)
How it was run: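 HepaRG, 48 h exposure, 8-pt half-log series from 100 uM in 0.5% DMSO, duplicates. Readout: SDHB mRNA by Fluidigm qRT-PCR vs housekeeping genes; bidirectional fit relative to DMSO.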

[6] = read-out: Signal transducer and activator of transcription 3 (Homo sapiens) (UniProt P40763); test: LTEA_HepaRG_STAT3: Life Technologies and Expression Analysis (LTEA) Assay for Signal transducer and activator of transcription (STAT3) using HepaRG (AID 2283529)
How it was run: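 Differentiated HepaRG cells, serum-free induction medium, dosed 48 h in duplicate, 8 half-log concentrations from 100 uM in 0.5% DMSO. STAT3 mRNA by qRT-PCR, normalised to ACTB, GAPDH, POLR2A; bidirectional fit versus DMSO.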

[7] = read-out: solute carrier (SLCO1B1), SLCO1B1 (gene 10599); test: LTEA_HepaRG_SLCO1B1: Life Technologies and Expression Analysis (LTEA) Assay for solute carrier (SLCO1B1) using HepaRG (AID 2283530)
How it was run: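 Differentiated human HepaRG cells were exposed for 48 h in serum-free induction medium to eight half-log concentrations, top 100 uM, in 0.5% DMSO. SLCO1B1 mRNA was measured by qRT-PCR, normalized to ACTB, GAPDH and POLR2A, and fitted bidirectionally against DMSO.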

[8] = read-out: sulfotransferase 2A1 (SULT2A1), SULT2A1 (gene 6822); test: LTEA_HepaRG_SULT2A1: Life Technologies and Expression Analysis (LTEA) Assay for sulfotransferase 2A1 (SULT2A1) using HepaRG (AID 2283531)
How it was run: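 HepaRG human liver cells, 48 h exposure in serum-free induction medium to 8 half-log concentrations topping at 100 µM (0.5% DMSO), duplicate wells. SULT2A1 mRNA measured by TaqMan qRT-PCR, normalized to ACTB/GAPDH/POLR2A; bidirectional fit against DMSO.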

[9] = read-out: Transforming Growth Factor (TGFB1), TGFB1 (gene 7040); test: LTEA_HepaRG_TGFB1: Life Technologies and Expression Analysis (LTEA) Assay for Transforming Growth Factor (TGFB1) Transporter using HepaRG (AID 2283533)
How it was run: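 Differentiated HepaRG cells exposed 48 hr in serum-free induction medium to eight half-log concentrations up to 100 uM (0.5% DMSO), duplicate; TGFB1 mRNA by TaqMan qRT-PCR normalised to ACTB, GAPDH, POLR2A; bidirectional fit against DMSO.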

[10] = read-out: Transforming Growth Factor (TGFA), TGFA (gene 7039); test: LTEA_HepaRG_TGFA: Life Technologies and Expression Analysis (LTEA) Assay for Transforming Growth Factor (TGFA) using HepaRG (AID 2283532)
How it was run: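 Differentiated HepaRG cells exposed 48 hours in serum-free induction medium, 0.5% DMSO vehicle, 8-point half-log series from 100 uM, in duplicate. TGFA mRNA by TaqMan qRT-PCR, normalised to ACTB, GAPDH, POLR2A; bidirectional fit versus DMSO.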

Sequence of Nuclear factor erythroid 2-related factor 2 (Homo sapiens) (Q16236 whole entry, looked up): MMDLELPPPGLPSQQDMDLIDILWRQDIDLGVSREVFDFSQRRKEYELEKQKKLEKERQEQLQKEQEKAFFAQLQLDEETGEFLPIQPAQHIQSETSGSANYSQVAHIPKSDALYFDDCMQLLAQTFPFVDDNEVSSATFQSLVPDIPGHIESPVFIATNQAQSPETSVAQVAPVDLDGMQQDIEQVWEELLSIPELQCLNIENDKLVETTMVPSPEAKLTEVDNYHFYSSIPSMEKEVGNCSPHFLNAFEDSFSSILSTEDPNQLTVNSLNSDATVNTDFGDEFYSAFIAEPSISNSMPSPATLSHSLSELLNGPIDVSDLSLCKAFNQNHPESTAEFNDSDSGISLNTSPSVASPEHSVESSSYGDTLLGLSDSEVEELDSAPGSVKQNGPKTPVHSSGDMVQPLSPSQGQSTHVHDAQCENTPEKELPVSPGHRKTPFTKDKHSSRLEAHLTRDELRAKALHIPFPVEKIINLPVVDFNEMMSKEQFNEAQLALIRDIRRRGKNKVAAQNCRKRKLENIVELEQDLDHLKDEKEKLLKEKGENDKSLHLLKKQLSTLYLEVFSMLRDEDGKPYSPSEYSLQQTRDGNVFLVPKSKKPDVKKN
Sequence of Signal transducer and activator of transcription 3 (Homo sapiens) (P40763 whole entry, looked up): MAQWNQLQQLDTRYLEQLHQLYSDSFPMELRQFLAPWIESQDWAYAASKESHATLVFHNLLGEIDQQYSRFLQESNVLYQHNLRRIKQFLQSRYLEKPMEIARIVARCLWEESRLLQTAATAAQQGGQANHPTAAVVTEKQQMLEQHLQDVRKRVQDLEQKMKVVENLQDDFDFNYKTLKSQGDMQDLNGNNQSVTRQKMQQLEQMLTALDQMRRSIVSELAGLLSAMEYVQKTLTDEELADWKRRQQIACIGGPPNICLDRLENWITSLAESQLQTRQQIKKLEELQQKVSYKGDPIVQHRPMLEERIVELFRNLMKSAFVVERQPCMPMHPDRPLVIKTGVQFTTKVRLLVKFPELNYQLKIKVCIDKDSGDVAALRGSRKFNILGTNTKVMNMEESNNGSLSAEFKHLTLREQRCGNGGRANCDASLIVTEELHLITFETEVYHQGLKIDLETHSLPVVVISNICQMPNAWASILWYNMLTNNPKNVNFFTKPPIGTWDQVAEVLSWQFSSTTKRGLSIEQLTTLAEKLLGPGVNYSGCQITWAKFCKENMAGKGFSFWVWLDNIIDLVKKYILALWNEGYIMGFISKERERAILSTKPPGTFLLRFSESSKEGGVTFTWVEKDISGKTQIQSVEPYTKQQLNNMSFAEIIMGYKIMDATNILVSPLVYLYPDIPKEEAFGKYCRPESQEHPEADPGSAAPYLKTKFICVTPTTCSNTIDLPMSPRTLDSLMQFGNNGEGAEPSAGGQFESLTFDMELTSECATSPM

| SMILES | outcome [1] | outcome [2] | outcome [3] | outcome [4] | outcome [5] | outcome [6] | outcome [7] | outcome [8] | outcome [9] | outcome [10] | AC50 [1] | AC50 [2] | AC50 [4] | AC50 [6] | AC50 [7] | AC50 [8] | AC50 [9] | AC50 [3] |
| --- | --- | --- | --- | --- | --- | --- | --- | --- | --- | --- | --- | --- | --- | --- | --- | --- | --- | --- |
| CCCOc1nn(C(=O)NS(=O)(=O)c2ccccc2C(=O)OC)c(=O)n1C | inactive | inactive | inactive | inactive | inactive | inactive | inactive | inactive | inactive | – | – | – | – | – | – | – | – | – |
| CN(C)[C@@H]1C(=O)C(C(N)=O)=C(O)[C@@]2(O)C(=O)C3=C(O)c4c(O)cccc4[C@@](C)(O)[C@H]3[C@H](O)[C@@H]12 | inactive | inactive | inactive | inactive | inactive | inactive | inactive | inactive | inactive | – | – | – | – | – | – | – | – | – |
| CCOC(=O)COc1cc(-c2nn(C)c(OC(F)F)c2Cl)c(F)cc1Cl | inactive | inactive | inactive | inactive | inactive | inactive | inactive | – | inactive | inactive | – | – | – | – | – | – | – | – |
| CCCCSP(=O)(SCCCC)SCCCC | – | – | inactive | – | inactive | inactive | inactive | inactive | inactive | – | 78.9 µM (active) | 77.5 µM (active) | 78 µM (active) | – | – | – | – | – |
| CCCCN(CC)c1c([N+](=O)[O-])cc(C(F)(F)F)cc1[N+](=O)[O-] | inactive | inactive | inactive | inactive | inactive | inactive | inactive | – | inactive | inactive | – | – | – | – | – | – | – | – |
| CCCOCC(=Nc1ccc(Cl)cc1C(F)(F)F)n1ccnc1 | – | – | inactive | inactive | inactive | – | – | – | – | – | 21.4 µM (active) | 11.5 µM (active) | – | 50 µM (active) | 15.8 µM (active) | 66.6 µM (active) | 50 µM (active) | – |
| N#CSCSC#N | – | inactive | inactive | inactive | inactive | inactive | inactive | – | inactive | inactive | 74.2 µM (active) | – | – | – | – | – | – | – |
| COP(=O)(OC)OC(Br)C(Cl)(Cl)Br (configuration not stated) | inactive | inactive | – | inactive | inactive | inactive | inactive | – | inactive | inactive | – | – | – | – | – | 50 µM (active) | – | 21.1 µM (active) |
| CCOP(=O)(NC(C)C)Oc1ccc(SC)c(C)c1 (configuration not stated) | inactive | inactive | inactive | inactive | inactive | inactive | inactive | inactive | inactive | – | – | – | – | – | – | – | – | – |
| CCc1cccc(CC)c1N(COC)C(=O)CCl | inactive | – | inactive | inactive | inactive | inactive | inactive | inactive | inactive | – | – | 28.9 µM (active) | – | – | – | – | – | – |
| CC1=NNC(=O)N(/N=C/c2cccnc2)C1 | inactive | inactive | inactive | inactive | inactive | inactive | inactive | inactive | inactive | – | – | – | – | – | – | – | – | – |
| CCOP(=S)(Oc1cnc(C(C)(C)C)nc1)OC(C)C (configuration not stated) | inactive | – | inactive | inactive | inactive | inactive | inactive | inactive | inactive | inactive | – | 1.35 µM (active) | – | – | – | – | – | – |
| COP(=O)(NC(C)=O)SC (configuration not stated) | inactive | inactive | inactive | inactive | inactive | inactive | inactive | inactive | inactive | – | – | – | – | – | – | – | – | – |
| COP(=O)(OC)SCn1c(=O)oc2cc(Cl)cnc21 | – | inactive | inactive | inactive | inactive | inactive | inactive | inactive | inactive | inactive | 50 µM (active) | – | – | – | – | – | – | – |
| CCOP(=O)(OCC)Oc1cc(C)nc(C(C)C)n1 | inactive | inactive | inactive | inactive | inactive | inactive | inactive | inactive | inactive | inactive | – | – | – | – | – | – | – | – |
| C#CC(C)(C)NC(=O)c1cc(Cl)cc(Cl)c1 | inactive | inactive | inactive | inactive | inactive | inactive | inactive | inactive | inactive | – | – | – | – | – | – | – | – | – |
| CNc1cnn(-c2cccc(C(F)(F)F)c2)c(=O)c1Cl | – | inactive | inactive | – | inactive | inactive | inactive | inactive | inactive | inactive | 50 µM (active) | – | 9.92 µM (active) | – | – | – | – | – |
| CCOC(=O)CC(SP(=O)(OC)OC)C(=O)OCC (configuration not stated) | inactive | – | inactive | inactive | inactive | inactive | inactive | inactive | inactive | – | – | 22 µM (active) | – | – | – | – | – | – |
